In all, about 33,000 sequences were measured (“E-score (-0.5 to 0.5)”: median about -0.054, highest 2% from about 0.39 on). Only a selection was taken, and the highest values are over-represented in it overall.
Molecular target: Ylr278c (UniProt Q05854)
Test: PBM E-score (8-mer binding enrichment) (E-score (-0.5 to 0.5)); higher = stronger / more preferred TF binding
Conditions: protein concentration: 200 nM; construct: GST-DNA-binding domain
Description: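 Universal 'all 10-mer' protein binding microarrays (Agilent AMADID 015681) probed with GST-tagged S. cerevisiae TFs (full-length or DBD) made by in vitro transcription/translation (PURExpress), about 100-200 nM. Bound TF was detected with fluorescent anti-GST. Each ungapped 8-mer (which stands for itself and its reverse complement) is scored by the PBM enrichment score (E-score), a modified Wilcoxon-Mann-Whitney statistic from -0.5 to +0.5, computed with the Universal PBM Analysis Suite. Scale: above 0.35 generally sequence-specific binding.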

Chain of UniProt Q05854 (Q05854 whole entry): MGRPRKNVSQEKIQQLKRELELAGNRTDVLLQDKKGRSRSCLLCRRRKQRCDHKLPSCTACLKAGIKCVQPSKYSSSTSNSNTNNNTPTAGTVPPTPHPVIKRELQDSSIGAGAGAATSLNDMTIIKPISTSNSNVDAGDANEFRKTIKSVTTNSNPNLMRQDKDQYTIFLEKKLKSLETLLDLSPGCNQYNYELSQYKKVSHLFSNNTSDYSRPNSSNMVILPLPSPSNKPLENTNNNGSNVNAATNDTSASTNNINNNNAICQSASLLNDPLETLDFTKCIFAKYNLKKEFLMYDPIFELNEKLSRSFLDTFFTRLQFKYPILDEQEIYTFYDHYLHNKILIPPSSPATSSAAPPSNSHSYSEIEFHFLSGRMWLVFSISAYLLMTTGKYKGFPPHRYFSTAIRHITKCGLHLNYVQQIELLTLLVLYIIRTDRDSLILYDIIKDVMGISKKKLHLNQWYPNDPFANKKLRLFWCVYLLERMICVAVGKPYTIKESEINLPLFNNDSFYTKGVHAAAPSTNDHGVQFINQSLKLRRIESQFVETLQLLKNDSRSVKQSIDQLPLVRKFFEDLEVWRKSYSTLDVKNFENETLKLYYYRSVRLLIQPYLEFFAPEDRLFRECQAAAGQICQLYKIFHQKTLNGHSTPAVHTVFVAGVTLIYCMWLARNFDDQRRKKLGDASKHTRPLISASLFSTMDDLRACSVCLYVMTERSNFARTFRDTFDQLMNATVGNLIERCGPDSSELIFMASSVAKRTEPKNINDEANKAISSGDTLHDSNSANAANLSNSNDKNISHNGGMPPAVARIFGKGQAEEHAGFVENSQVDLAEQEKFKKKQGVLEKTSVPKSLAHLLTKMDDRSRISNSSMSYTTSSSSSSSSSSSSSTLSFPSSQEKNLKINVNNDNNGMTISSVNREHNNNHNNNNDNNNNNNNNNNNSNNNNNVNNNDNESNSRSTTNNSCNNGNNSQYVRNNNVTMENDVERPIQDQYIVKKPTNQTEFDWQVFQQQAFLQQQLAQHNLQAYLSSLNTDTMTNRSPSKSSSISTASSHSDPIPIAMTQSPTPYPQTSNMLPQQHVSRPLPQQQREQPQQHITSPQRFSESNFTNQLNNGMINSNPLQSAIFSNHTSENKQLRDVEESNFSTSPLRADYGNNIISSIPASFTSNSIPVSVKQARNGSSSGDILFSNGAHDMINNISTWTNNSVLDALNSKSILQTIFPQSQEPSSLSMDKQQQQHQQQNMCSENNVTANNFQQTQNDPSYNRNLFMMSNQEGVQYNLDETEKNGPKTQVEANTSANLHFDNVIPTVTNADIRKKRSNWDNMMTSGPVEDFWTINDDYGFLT

Sequence	PBM E-score
CGGGCCCG	0.398
ATAAGACC	0.0726
GTTCTTCA	-0.192
AAAAGCCC	0.151
CGCGCGGA	0.398
AACCGGTG	0.282
AAATCCCA	-0.101
TAGTCCCA	-0.284
CTGTCGGC	0.35
GCCGGCAC	0.304
AGTTAGAC	-0.0203
CCTCCAAC	-0.212
CGATCGTA	0.00037
GAGGAGAC	-0.0694
CTCCGAAG	0.479
GGATCGGA	0.438
ACGGAGTC	0.398
GTCCGTAA	0.331
AAGGAGTC	-0.127
CCGTTCCG	0.402
ACCGGGCA	0.279
CGCTCCCA	0.0833
AGAGATAG	-0.0754
TGGAGAAA	-0.0369

Sequence	PBM E-score
CGGACTCC	0.423
CGTCCGAC	0.243
CAAGATTG	-0.151
TCGGAGAA	0.465
GTGGCAAC	-0.0372
ATGTGGGA	-0.101
ACTCAACT	0.0546
ATTAGCTC	-0.0566
GGCTTGCA	-0.118
CCAGTAGG	-0.101
AAGGTGCC	-0.0322
ATGCGGAG	0.385
GACCTCCA	0.0669
CGGAACTC	0.409
TGTCCTAA	-0.233
CTCCGACA	0.438
GTGGTATA	-0.188
AACTTAGG	-0.156
CCGAGTAG	0.197
CCCCTAAC	-0.141
GATACCTA	-0.0272
ACATTGAG	-0.114
CGAGGGCC	0.0992
TACCCGGA	0.395

Sequence	PBM E-score
ATGCGATA	-0.0857
AGTGCGAG	-0.276
ATGTTGCC	-0.036
CCGCTTGC	0.217
ATCCTCCA	-0.301
CCCTCCGA	0.405
ATCCGGGA	0.332
TCCTTGAA	-0.227
TCCGACAA	0.39
GGGAGCCA	-0.264
CGAGTCAG	-0.151
GTCGGGAA	0.201
AACCGCAG	-0.0582
ACCCGGAC	0.396
CCGCTCCA	0.064
CAGAGGAG	-0.243
GTGGACAA	0.124
CCGCCCGC	0.349
AACTCCCT	-0.072
ATCAGGAT	-0.018
CCCCTTAC	-0.195
CGATTCCG	0.396
ATAGTCTA	-0.141
TCTCCTCA	-0.147

Sequence	PBM E-score
AAATATCT	0.00279
GTCCCGCA	0.163
TACGAGTA	-0.0577
ATGTCCCA	-0.0785
GGATCGAA	0.0293
CCATCGGG	0.259
CACTCGGA	0.329
AAGTTCCT	-0.0671
ACGGCCGA	0.246
ACCCGGGG	0.246
TATACCAA	-0.101
CCCGGCAA	0.303
GAAGACAA	-0.0383
CAATGGGC	-0.106
GACGGATA	0.249
AAGTTCCG	0.42
GGAATTCA	0.183
CAGATTAC	-0.0164
GCCGGACA	0.447
CGGCGGAG	0.461
GGGATTTA	0.287
GAGCGGCA	0.207
CAGTGGCA	-0.225
AACCGGGG	0.321

— the supplement of paper PMC3334620
